Assay [1] is described as follows: qHTS assay to identify small molecule antagonists of the thyroid receptor (TR) signaling pathway (AID 743065; active means well fitted curve in the direction sought with a large enough effect in the repeat runs; inconclusive means weak or mixed curves; inactive means no such curve, though single readings can be large; an effect the other way counts as inactive or inconclusive; further: nearly all actives have a fitted effect of over 55% in size; further: potency means the concentration at half of the fitted maximal effect). Conditions: GH3.TRE-Luc, T3-stimulated luciferase inhibition, 23.5 h; series mostly up to 70.3 µM. Summed up:
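Antagonism measured as loss of luciferase signal in GH3 cells stably carrying a TRE-luciferase reporter, co-treated with compound and T3 (1 nM final) for 23.5 h at 37 C. Viability was read in the same well by CellTiter-Fluor.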

In assay [2] the test system is thyroid hormone receptor (rat, GH3 cells). Nature of the assay: qHTS assay to identify small molecule agonists of the thyroid receptor (TR) signaling pathway (AID 743066). Conditions: GH3.TRE-Luc cells, TR agonist luciferase, 24 h; series mostly up to 83.9 µM.
The nature of assay [3]: qHTS assay to identify small molecule antagonists of the estrogen receptor alpha (ER-alpha) signaling pathway - cell viability counter screen (AID 743074). Further: nearly all actives have a fitted effect of over 45% in size. Further: potency means the concentration at half of the fitted maximal effect. Conditions: ERalpha-bla HEK293 viability, CellTiter-Glo luminescence, 18 h; series mostly up to 69.4 µM.
Assay [4] is described as follows: qHTS assay to identify small molecule antagonists of the estrogen receptor alpha (ER-alpha) signaling pathway using the BG1 cell line - cell viability counter screen (AID 743081; active means well fitted curve in the direction sought with a large enough effect in the repeat runs; inconclusive means weak or mixed curves; inactive means no such curve, though single readings can be large; an effect the other way counts as inactive or inconclusive;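 further: compound given together with 17beta-estradiol as the ER stimulus; nearly all actives have a fitted effect of over 45% in size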; further: potency means the concentration at half of the fitted maximal effect). Conditions: BG1Luc4E2 viability, CellTiter-Fluor, 22 h; series mostly up to 70.3 µM.
Assay [5] addresses Estrogen receptor (Homo sapiens) (UniProt P03372). Nature of the assay: qHTS assay to identify small molecule antagonists of the estrogen receptor alpha (ER-alpha) signaling pathway (AID 743069; active means well fitted curve in the direction sought with a large enough effect in the signal ratio in the repeat runs, not every such curve was filed as active; inconclusive means weak or mixed curves, or effect the other way; inactive means no such curve, though single readings can be large or run the other way; the % refers to the signal ratio; further: potency means the concentration at half of the fitted maximal effect). Conditions: HEK293 ER-alpha-UAS-bla, beta-lactamase ratio, antagonist mode; series mostly up to 69.4 µM. The method, boiled down:
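Fluorescence intensity from a beta-lactamase FRET substrate served as the read-out. Cells: HEK293 with stably integrated ER-alpha-UAS-bla reporter. Agonist 17beta-estradiol was co-added with compounds; incubation 18 hr at 37C, substrate 2 hr at room temperature.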

Assay [6] has the same target. Description: qHTS assay to identify small molecule agonists of the estrogen receptor alpha (ER-alpha) signaling pathway (AID 743075). Conditions: HEK293 ER-alpha-UAS-bla, beta-lactamase FRET ratio, 18 h; series mostly up to 70.1 µM.
Assay [7] shares this target. Description: qHTS assay to identify small molecule agonists of the estrogen receptor alpha (ER-alpha) signaling pathway using the BG1 cell line (AID 743079; active means well fitted curve in the direction sought with a large enough effect in the repeat runs; inconclusive means weak or mixed curves; inactive means no such curve, though single readings can be large; an effect the other way counts as inactive or inconclusive; further: nearly all actives have a fitted effect of over 20% in size; further: potency means the concentration at half of the fitted maximal effect). Conditions: BG1Luc4E2 cells, ERE-luciferase agonist, 22 h; activation: at 70.3 µM (top of the series).
Assay [8] in a line: qHTS assay to identify small molecule antagonists of the estrogen receptor alpha (ER-alpha) signaling pathway using the BG1 cell line (AID 743080).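 Further: BG1 cells stimulated with 17beta-estradiol alongside compound; nearly all actives have a fitted effect of over 25% in size.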 Further: potency means the concentration at half of the fitted maximal effect. Conditions: BG1Luc4E2 ERE-luciferase antagonist mode, luminescence; series mostly up to 70.3 µM. Summed up:
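BG1Luc4E2, endogenous ER-alpha, 4xERE-luc; 5 d charcoal-stripped FBS, phenol red free; 24 h plating; cpd + 17beta-estradiol 21.5 h, 37 C/5% CO2; CellTiter-Fluor viability 30 min, then ONE-Glo luciferase 30 min RT.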

In the next assay the target is Aromatase (Homo sapiens) (UniProt P11511). Description: qHTS assay to identify aromatase inhibitors (AID 743083; active means well fitted curve in the direction sought with a large enough effect in the repeat runs; inconclusive means weak or mixed curves; inactive means no such curve, though single readings can be large; an effect the other way counts as inactive or inconclusive; further: nearly all actives have a fitted effect of over 55% in size; further: potency means the concentration at half of the fitted maximal effect). Conditions: MCF-7 aro ERE, testosterone-driven ERE luciferase, 24 h; series mostly up to 70.3 µM.

Experimental findings from PubChem BioAssay (Tox21) are described below.

Structures are written as SMILES. The source holds several records for some structures; these can differ, active in one and inactive in another. Active and inactive are the calls of the source. Unless noted, the call rests on the fitted dose curve.
On the % scale 0 is the no-effect control and ±100 the full control effect.

Sequence of Aromatase (Homo sapiens) (P11511 whole entry, looked up): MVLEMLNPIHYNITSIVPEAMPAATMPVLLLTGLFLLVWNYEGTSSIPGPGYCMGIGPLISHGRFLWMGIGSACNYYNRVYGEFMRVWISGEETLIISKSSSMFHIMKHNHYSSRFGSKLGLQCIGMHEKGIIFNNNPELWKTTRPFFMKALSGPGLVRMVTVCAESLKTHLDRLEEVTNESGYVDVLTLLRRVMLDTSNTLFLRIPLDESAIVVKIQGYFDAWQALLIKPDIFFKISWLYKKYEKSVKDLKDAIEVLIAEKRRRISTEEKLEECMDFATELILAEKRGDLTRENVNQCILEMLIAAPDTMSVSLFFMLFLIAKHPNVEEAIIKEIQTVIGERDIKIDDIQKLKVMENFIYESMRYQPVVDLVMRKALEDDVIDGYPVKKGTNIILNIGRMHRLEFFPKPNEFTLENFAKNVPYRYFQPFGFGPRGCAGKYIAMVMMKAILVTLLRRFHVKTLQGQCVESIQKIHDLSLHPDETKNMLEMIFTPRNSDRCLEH
Sequence of Estrogen receptor (Homo sapiens) (P03372 whole entry, looked up): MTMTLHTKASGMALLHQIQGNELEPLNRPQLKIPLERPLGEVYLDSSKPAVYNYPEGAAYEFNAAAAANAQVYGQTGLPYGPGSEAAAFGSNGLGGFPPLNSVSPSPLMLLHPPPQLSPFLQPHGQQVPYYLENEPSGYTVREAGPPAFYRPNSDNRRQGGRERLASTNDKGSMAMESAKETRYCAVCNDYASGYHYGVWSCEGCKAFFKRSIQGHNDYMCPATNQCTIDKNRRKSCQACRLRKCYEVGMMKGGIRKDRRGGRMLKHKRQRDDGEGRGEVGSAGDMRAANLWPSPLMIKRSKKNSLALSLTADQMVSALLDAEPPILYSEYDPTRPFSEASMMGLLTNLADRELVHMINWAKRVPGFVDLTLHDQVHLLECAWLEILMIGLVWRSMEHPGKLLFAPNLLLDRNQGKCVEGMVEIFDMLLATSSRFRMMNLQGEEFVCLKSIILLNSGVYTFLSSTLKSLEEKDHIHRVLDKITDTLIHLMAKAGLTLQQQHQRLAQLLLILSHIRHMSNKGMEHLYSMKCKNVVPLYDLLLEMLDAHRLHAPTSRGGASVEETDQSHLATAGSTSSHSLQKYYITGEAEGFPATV

`CN1CCN2c3ncccc3Cc3ccccc3C2C1` (stereo not drawn): the Potency in [1] is 21.1 µM (active). Also, the Potency result in assay [2], in [3] and in assay [4] was “inactive” throughout.

Take `COc1cc([C@@H]2c3cc4c(cc3C(O[C@@H]3O[C@@H]5CO[C@@H](C)O[C@H]5[C@H](O)[C@H]3O)C3COC(=O)[C@@H]32)OCO4)cc(OC)c1OP(=O)(O)O` (stereo partly drawn): the Potency was 11.9 µM (active) in [1]; 11.9 µM (active) and inactive in assay [7]. In addition, the Potency entry (in [2]; in assay [5]; in assay [6]; in assay [8]; with Aromatase (Homo sapiens)) was “inactive” throughout.

Consider `C/C(=C(\CCOC(=O)c1ccccc1)SS/C(CCOC(=O)c1ccccc1)=C(/C)N(C=O)Cc1cnc(C)nc1N)N(C=O)Cc1cnc(C)nc1N`, for which the Potency in assay [1] was 23.7 µM (active). Further, the Potency result in [2], in assay [5], in assay [3], in assay [6], in assay [8] and in assay [4] was “inactive” each time. Besides, in the assay with Aromatase (Homo sapiens), the Potency result was “inactive”.

`CCC(=O)Oc1ccc2c(c1)CC[C@@H]1[C@@H]2CC[C@]2(C)[C@@H](OC(=O)CC)CC[C@@H]12`: the Potency result in assay [1], in [2], in assay [3], in assay [8] and in assay [4] was “inactive” each time. For the same compound, the activation in [7] was 99.5% (active).

For the compound `CC1CS(=O)(=O)CCN1/N=C/c1ccc([N+](=O)[O-])o1` (stereo not drawn), the Potency entry in [1], in [2], in [5], in [3], in assay [6] and in assay [7] was “inactive” in each case. Besides, the Potency result (in assay [8]; in assay [4]; in the assay with Aromatase (Homo sapiens)) was “inactive” throughout.

As to `CC1=C(C(=O)OCCN(Cc2ccccc2)c2ccccc2)C(c2cccc([N+](=O)[O-])c2)C(P2(=O)OCC(C)(C)CO2)=C(C)N1` (stereo not drawn), in [1], the Potency was 13.3 µM (active). In addition, the Potency entry in assay [2], in assay [3], in [6], in [7], in assay [8] and in [4] was “inactive” each time.

Consider `O=C1C(=O)c2ncccc2-c2cccnc21`, for which the Potency was 1.68 µM (active) in assay [1], 5.96 µM (active) in [8] and 23.7 µM (active) in the assay with Aromatase (Homo sapiens). The Potency entry in assay [2], in [5], in assay [3], in assay [6] and in assay [4] was “inactive” in each case.

With `CCCCCCCCCCCCCCCCCC(=O)OCC(C)O` (stereo not drawn), the Potency result (in assay [1]; in assay [2]; in assay [3]; with Aromatase (Homo sapiens)) was “inactive” each time. In addition, the Potency in assay [4] was 21.1 µM (active).

Turning to `CC#CCC(C)[C@H](O)/C=C/[C@@H]1[C@H]2c3cccc(CCCC(=O)O)c3O[C@H]2C[C@H]1O` (stereo partly drawn), the Potency entry (in [1]; in assay [2]; in [3]; in assay [4]; with Aromatase (Homo sapiens)) was “inactive” throughout. For the same compound, the Potency in [7] was 26.6 µM (active).

`O=[N+]([O-])c1ccc(Oc2ccc(N=C=S)cc2)cc1`: the Potency in assay [1] is 29.8 µM (active); in assay [5], 848 nM [inconclusive] (active); with Aromatase (Homo sapiens), 26.6 µM (active). Moreover, the Potency entry in [2], in [3] and in assay [6] was “inactive” in each case.

With `CC(=O)Oc1cccc(C(=O)O)c1OC(C)=O`, the Potency entry (in [1]; in assay [2]; in assay [3]; in assay [4]; in the assay with Aromatase (Homo sapiens)) was “inactive” throughout.

Consider `CN[C@@H]1[C@H](O[C@H]2[C@H](O[C@H]3[C@H](O)[C@@H](O)[C@H](N=C(N)N)[C@@H](O)[C@@H]3N=C(N)N)O[C@@H](C)[C@]2(O)C=O)O[C@@H](CO)[C@H](O)[C@H]1O`, for which the Potency entry in [1], in [2], in [5], in [3], in assay [6] and in assay [7] was “inactive” throughout. In addition, the Potency result (in assay [8]; in [4]; with Aromatase (Homo sapiens)) was “inactive” in each case.

Consider `C#CCOc1ccc2c(C)cc(=O)oc2c1`, for which the Potency result in assay [1], in [2], in [3], in [6], in [7] and in [8] was “inactive” in each case. Besides, the Potency result (in [4]; with Aromatase (Homo sapiens)) was “inactive” throughout.

In the case of `CCCCCCCCCCCCCCCC(=O)OC[C@@H](NC(=O)C(Cl)Cl)[C@H](O)c1ccc([N+](=O)[O-])cc1`, the Potency entry in assay [1], in assay [2], in assay [5], in assay [7], in assay [8] and in assay [4] was “inactive” throughout. For the same compound, the Potency result in the assay with Aromatase (Homo sapiens) is “inactive”.

`CCCCc1cc2c(=O)c(C(=O)OC)c[nH]c2cc1OCc1ccccc1`: the Potency result in assay [1], in assay [2], in assay [5], in [3], in assay [6] and in assay [7] was “inactive” throughout. Besides, the Potency entry (in [8]; with Aromatase (Homo sapiens)) was “inactive” throughout.

As to `CCCCCCCCCCCCCCCC(=O)OCC(COC(=O)CCCCCCCCCCCCCCC)OC(=O)CCCCCCCCCCCCCCC`, the Potency entry in assay [1], in assay [2], in [5], in assay [3], in assay [6] and in assay [8] was “inactive” throughout. Moreover, the Potency entry (in assay [4]; with Aromatase (Homo sapiens)) was “inactive” each time.

Take `Cc1cc2nc3c(=O)[nH]c(=O)nc-3n(C[C@H](O)[C@H](O)[C@H](O)COP(=O)(O)OP(=O)(O)OC[C@H]3O[C@@H](n4cnc5c(N)ncnc54)[C@H](O)[C@@H]3O)c2cc1C`: the Potency result (in assay [1]; in assay [2]; in [6]; in [7]; in assay [8]; with Aromatase (Homo sapiens)) was “inactive” in each case. Also, the Potency in [3] is 16.9 µM (active).
